Out of some 310,000 compounds screened, about 3,900 (1.3%) were called active.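 How the source made its calls: active means compounds whose thallium flux B-score, printed positive for inhibition, exceeds three library SD while starting fluorescence stays within three; inactive means the rest.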 The full list was thinned out, with actives kept by preference.
biological target: Potassium voltage-gated channel subfamily KQT member 1 (Homo sapiens) (UniProt P51787); test: inhibitors of human KCNQ1 channel, primary screen, cell-based, thallium flux, high-throughput (AID 2642); settings: CHO-K1 KCNQ1, FluxOR thallium flux fluorescence, at 10 µM; active compounds read high;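 further: channel opened by potassium depolarization with thallium stimulus after 20 min compound exposure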
Sequence (P51787 whole entry, looked up): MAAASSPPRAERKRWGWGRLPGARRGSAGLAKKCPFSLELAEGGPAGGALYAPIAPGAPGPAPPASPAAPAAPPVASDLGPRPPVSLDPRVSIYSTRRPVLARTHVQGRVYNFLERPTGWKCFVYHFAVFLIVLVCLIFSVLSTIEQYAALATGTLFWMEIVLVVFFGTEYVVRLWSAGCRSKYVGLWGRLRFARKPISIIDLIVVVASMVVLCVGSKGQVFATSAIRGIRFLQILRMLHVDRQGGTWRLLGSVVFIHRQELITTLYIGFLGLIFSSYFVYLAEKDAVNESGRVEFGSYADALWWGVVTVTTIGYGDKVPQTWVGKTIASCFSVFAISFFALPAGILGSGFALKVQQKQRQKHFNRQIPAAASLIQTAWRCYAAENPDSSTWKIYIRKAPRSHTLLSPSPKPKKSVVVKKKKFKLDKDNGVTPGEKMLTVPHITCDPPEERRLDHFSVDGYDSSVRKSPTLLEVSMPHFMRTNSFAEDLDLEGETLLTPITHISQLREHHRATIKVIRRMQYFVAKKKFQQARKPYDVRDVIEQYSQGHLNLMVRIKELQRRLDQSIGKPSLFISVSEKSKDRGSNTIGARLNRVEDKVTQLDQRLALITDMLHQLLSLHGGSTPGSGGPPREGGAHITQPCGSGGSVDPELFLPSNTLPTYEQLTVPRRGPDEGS

SMILES	B-score
CCN1N=C(c2ccccc2)CCC1=O	inactive
Cc1ccc(C(=O)c2c(NC(=O)c3ccncc3)sc3c2CCCC3)cc1	inactive
COc1ccc(C)cc1NC(=O)CCC(=O)Nc1nnc(C(F)(F)F)s1	inactive
Cc1ccccc1NC(=O)NCC1CCN(Cc2cccc(Cl)c2)CC1	inactive
COc1ccc(NC(=O)CSc2nncc(=O)n2N)cc1OC	inactive
c1ccc2c(NC3C4CC5CC(C4)CC3C5)nc(N3CCOCC3)nc2c1 (stereo not drawn)	inactive
COc1ccc(CNC(=O)c2c[nH]c3c(OC)cc(OC)cc3c2=O)cc1	inactive
Cc1cccc(NC(=O)CSCC(=O)Nc2nnc(C3CC3)s2)c1	inactive
Cc1cc(OCc2cc(C(=O)NCc3cc(C(C)C)no3)no2)cc(C)c1Cl	inactive
CCC/C=C(\CCC)C(NC(=O)Cc1ccccc1)c1ccc(C(=O)OC)cc1 (stereo not drawn)	inactive
Cc1noc(/C=C/c2ccco2)c1S(=O)(=O)N1CCC(C(=O)N2CCc3ccccc32)CC1	inactive
Cc1cc(C)c(NC(=O)C[N+](C)(C)CC(O)COc2cccc3ccccc23)c(C)c1 (stereo not drawn)	inactive
COc1ccc(NC(=O)c2sc3nc(C)nc(N4CCN(c5ccccn5)CC4)c3c2C)c(OC)c1	inactive
O=C(NCCCN1CCCCC1)C1CC(=O)N(CCc2ccccc2)C1 (stereo not drawn)	inactive
COc1cc(NC(=O)c2ccccc2NS(=O)(=O)c2ccc(Cl)s2)cc(OC)c1	8 (active)
CC(Oc1ccc(F)cc1)C(=O)Nc1cc(S(=O)(=O)N2CCOCC2)ccc1N1CCN(C)CC1 (stereo not drawn)	inactive
CCC(=O)Nc1nc(C)c(C(=O)Nc2cccc(Cl)c2)s1	inactive
Cc1cccc(OCC(=O)Nc2ccc(NC(=O)c3ccco3)c(C)c2)c1	inactive
CC(C)(C)OC(=O)N/N=C/c1cn(-c2ccccc2)nc1-c1cccnc1	inactive
C/C(=N\NC(=O)Cc1ccccc1[N+](=O)[O-])c1cccnc1	inactive
CCNC(=O)c1ccc(OCC(=O)Nc2ccc(F)cc2)c(OC)c1	6 (active)
C=CCOc1cccc(C2C(C(=O)c3ccc(C)o3)=C(O)C(=O)N2CCCn2ccnc2)c1 (stereo not drawn)	inactive
COc1ccc(C)cc1NC(=O)C(Sc1ccccc1)c1ccccc1 (stereo not drawn)	6 (active)

SMILES	B-score
CC(=O)Nc1ccc(S(=O)(=O)Nc2ccc(-c3ccc4nnc(C)n4n3)cc2)cc1	inactive
COc1ccc(-c2nc(N)ncc2-c2ccc(Cl)cc2)c(O)c1	inactive
Cc1ccc2c(c1)N(CC(=O)NCC1CCCO1)C(=O)CO2 (stereo not drawn)	inactive
FC(F)Oc1ccc(NC(=S)NCc2ccco2)cc1Cl	7 (active)
O=C(Nn1c(-c2ccccc2)nc2ccccc2c1=O)c1ccc([N+](=O)[O-])cc1	inactive
COc1cccc(CN2CCN(Cc3ccc4cccc(F)c4n3)CC2CCO)c1 (stereo not drawn)	inactive
CC(C)(C)NS(=O)(=O)c1ccc(NC(=O)C2CCCO2)cc1 (stereo not drawn)	inactive
CCOc1ccc(CC(=O)NC2CCN(Cc3ccccc3)CC2)cc1	inactive
CC(=O)Nc1ccc(S(=O)(=O)N(C)c2ccc(OCC(=O)OCC(=O)N3CCCCC3)cc2)cc1	inactive
Cc1cccc(NC(=O)c2cc([N+](=O)[O-])ccc2N2CCN(C)CC2)c1	inactive
O=C(O)c1ccc(OCC2CCCO2)cc1 (stereo not drawn)	inactive
O=c1onc(-c2c(F)cccc2F)n1-c1ccccc1Cl	inactive
COc1ccc(Nc2ncnc3ccc(Br)cc23)c(OC)c1	inactive
COc1cc2c3c(c1)/C(=C1/SC(=S)NC1=O)C(=O)N3C(C)(C)C=C2C	inactive
COc1ccc(C(=O)Nc2sc(C)c(C)c2CN2CCOCC2)cc1	inactive
CC1CCc2c(c3ccccc3[nH]c2=O)O1 (stereo not drawn)	inactive
Cc1cc(C=O)c(C)n1-c1ccc(NC2CCCCC2)c([N+](=O)[O-])c1	14 (active)
Cn1c(=O)c2c(nc(N3CCOCC3)n2CCNC2=NCCC2)n(C)c1=O	inactive
Cc1ccc(Cl)cc1NC(=O)COC(=O)CC(C)(C)C	inactive
C=CS(=O)c1sc(Cl)c(N2CCOCC2)c1[N+](=O)[O-] (stereo not drawn)	7 (active)
COc1ccccc1N1CCN(C(=O)c2ccc(NC3=NC4CS(=O)(=O)CC4S3)cc2)CC1 (stereo not drawn)	inactive
O=C1c2ccccc2C(=O)N1c1cccc2ccccc12	inactive
Oc1cccc(/C=N/Nc2ccc(Cl)nn2)c1O	inactive

SMILES	B-score
COc1cccc(/C=N/Nc2ncc(C(F)(F)F)cc2Cl)c1O	inactive
O=C(Nc1cccc(Cl)c1)Nc1ccccc1NS(=O)(=O)c1cccs1	14 (active)
COc1ccc(S(=O)(=O)N2CCOCC2)cc1NC(=O)COc1ccccc1	inactive
O=C(Nc1ccc(N2CCOCC2)nc1)c1c(F)cccc1F	inactive
Cc1ccccc1N1CCN(S(=O)(=O)c2ccc3ccccc3c2)CC1	inactive
O=C(Nc1nnc(S(=O)(=O)N2CCCCCC2)s1)c1cccc(Br)c1	7 (active)
Cc1ccc(N2CCN(S(=O)(=O)c3ccc(F)cc3)CC2)c(C)c1	7 (active)
CCCCCCCCn1c2c(c(=N)c3c1CCC3)CCCC2	10 (active)
Cc1cc(C)n(-c2nnc(C)n2NC(=O)c2cccc(Cl)c2)n1	inactive
O=C(/C=C/Sc1ncn[nH]1)c1ccc(Cl)cc1	7 (active)
CCOC(=O)c1ccc(NC(=O)Cn2cnc3cc(C)c(C)cc32)cc1	7 (active)
O=C(NNC(=O)c1csc(-c2cccnc2)n1)Nc1ccc(Cl)cc1	inactive
NC(=O)c1ccc(NC(=O)COC(=O)C(Cc2ccccc2)NC(=O)c2ccccc2)cc1 (stereo not drawn)	6 (active)
Cc1nc2c(C(=O)NCc3cccs3)cnn2c(C)c1Cc1ccc(F)cc1	inactive
S=C(NCCCc1ccccc1)Nc1ccc(Br)cc1	7 (active)
O=C(CS(=O)(=O)c1cn(Cc2ccc(Cl)cc2)c2ccccc12)N1CCOCC1	inactive
CCc1ccc(N(CC(=O)Nc2sc3c(c2C(=O)OC)CCCC3)S(C)(=O)=O)cc1	inactive
CN1CCN(C(CNS(=O)(=O)c2cccs2)c2cccnc2)CC1 (stereo not drawn)	inactive
CCN(CC)CCn1cnc2c1c(=O)[nH]c(=O)n2Cc1ccccc1	inactive
CCCc1nn2c(=O)cc(CSCC(=O)Nc3cccc(C)c3)nc2s1	inactive
Cc1ccc(C(=O)NCCN2CCOCC2)cc1C	inactive
Cc1nc([N+](=O)[O-])nn1C12CC3CC(CC(Br)(C3)C1)C2	inactive
